Source: PubChem BioAssay AID504444 (National Center for Advancing Translational Sciences (NCATS), 2011)
The whole screen tested about 360,000 compounds, of which about 7,500 (2.1%) were called active. About 20% were inconclusive and are not listed. Only a selection was taken, and actives are over-represented in it overall. Unmarked numbers belong to inactive results. Calls follow the shape of the dose curve; as a rule, active = well fitted inhibition curve with a large enough effect; inconclusive = small, poorly fitted or top-dose-only effect, or effect the other way; inactive = flat fitted curve, though single readings scatter.

experiment: Nrf2 qHTS screen for inhibitors; conditions: A549 ARE-Fluc reporter, luciferase luminescence, 18-24 h; series mostly up to 46 µM; activity change, negative = inhibition: at the top concentration; also: nearly all actives have a fitted effect of over 60% in size
Outline: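 Cells were seeded and rested 2 h, then exposed to compounds for 18-24 h. CellTiter-Fluor was read first as a viability measure. BugLite was added 15 min before the final luminescent read of ARE-luciferase activity in A549 cells.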
% is scaled to controls: 0 for no effect and ±100 for the full control effect; potency is read from the fitted curve at half-maximal effect.

| Structure (SMILES) | activity change, negative = inhibition | Potency |
| --- | --- | --- |
| CCN(CC)S(=O)(=O)c1ccc(N(C)Cc2ccc(C(F)(F)F)cc2)nc1 |  | 18.4 µM (active) |
| O=C(NCC1CCCO1)c1ccc(S(=O)(=O)Nc2ccc(F)cc2)cc1 (centres undefined) | -17.6% |  |
| Cc1ccc(CNc2ncnc3cc(-c4ccc5c(c4)OCO5)ccc23)o1 | 4.57% |  |
| Cc1ccc(C(CC(=O)O)NC(=O)c2ccc(S(=O)(=O)N3CCCC3)cc2)cc1 (centres undefined) | 0.991% |  |
| O=C(NCC1CCCCC1)NCC1CCCCC1 | 6.58% |  |
| O=C(N[C@H]1C/C=C\C(c2ccc(F)cc2)N(Cc2ccccc2)C(=O)C1)OCC1c2ccccc2-c2ccccc21 (some centres undefined) | 4.03% |  |
| O=C(Cc1cccs1)N1CCCC(c2nc(-c3ccc(S(=O)(=O)N4CCCC4)cc3)no2)C1 (centres undefined) |  | 23.1 µM (active) |
| CNC(=O)c1ccsc1NC(=O)c1ccc(S(=O)(=O)N2CCc3ccccc32)cc1 |  | 16.4 µM (active) |
| CNC(=O)c1ccsc1NC(=O)c1ccc(S(=O)(=O)N2CCOCC2)cc1 | -27.8% |  |
| CCc1nc2nc(C)cc(Nc3ccc(F)c(Cl)c3)n2n1 | -13.4% |  |
| Cc1ccc(NC2=C(c3ccc(C(F)(F)F)cc3)C(=O)c3ccccc32)cc1F | -20.5% |  |
| O=C(CSc1nnc2c(n1)[nH]c1ccccc12)NC1CCCCC1 |  | 3.66 µM (active) |
| CC(C)Cn1c(N)c(C(=O)COC(=O)C2CCCN2C(=O)c2cccs2)c(=O)n(C)c1=O (centres undefined) | -14.3% |  |
| CC1CC(C)CN(CC(=O)N2c3ccccc3CCc3ccccc32)C1 (centres undefined) | 11.5% |  |
| Cc1ccc(CNC(=O)c2cc(-c3ccccc3C)n(CC3CC(c4cccc([N+](=O)[O-])c4)=NO3)n2)cc1 (centres undefined) | -13.2% |  |
| Cc1cn(COC/C=C/c2ccccc2)c(=O)[nH]c1=O | 0.354% |  |
| COc1ccccc1OCCNc1cc(N2CCOCC2)ccc1[N+](=O)[O-] | -5.26% |  |
| Cn1c(=O)c2c(nc(SCC(=O)Nc3ccc(F)cc3)n2Cc2ccc(Cl)cc2)n(C)c1=O | -16.3% |  |
| CCc1cc2c(-c3ccccc3)cc(=O)oc2c2c1OCN(Cc1ccc(C)cc1)C2 | 8.44% |  |
| CN(Cc1cncn1C)c1ncnc2ccc(-c3ccc4c(c3)OCO4)cc12 | 0% |  |
| O=C(c1ccccc1F)N1CCC(c2nc3c(nnn3Cc3cccc(F)c3)c(=O)[nH]2)CC1 | -16.8% |  |
| COc1cccc(-c2ccc(C#N)c(SCC(=O)NCCc3ccc(Cl)cc3)n2)c1 | -20.6% |  |
| O=C(Nc1ccc(S(=O)(=O)Nc2nccs2)cc1)c1cccc(S(=O)(=O)N2CCOCC2)c1 | 15.2% |  |
| CCCOC(=O)c1[nH]c2c(c1C)C(=O)CC(c1cc(OC)c(OC)c(OC)c1)C2 (centres undefined) |  | 16.4 µM (active) |

| Structure (SMILES) | activity change, negative = inhibition | Potency |
| --- | --- | --- |
| CCOCCOC(=O)C1=C(C)NC(=O)NC1c1ccc2c(c1)OCO2 (centres undefined) | -4.03% |  |
| O=C(Nc1nnc(-c2ccco2)o1)c1ccc(S(=O)(=O)N2CCOCC2)cc1 | -9.34% |  |
| O=S(=O)(O)c1cc2onnc2c2ccccc12 | 3.56% |  |
| CC(C)(C)OC(=O)C[C@H]1C/C=C\C[C@@H](CC(=O)N[C@H](CO)Cc2ccccc2)C(=O)NC[C@@H](c2ccccc2)OC1=O | 22.1% |  |
| CC1(C)Cc2c(cnn2-c2cccc(F)c2)C(NC(=O)c2cc[n+]([O-])cc2)C1 (centres undefined) | -0.279% |  |
| Cc1cc(NC(=O)CSc2nnnn2-c2ccc(F)cc2)no1 | 6.18% |  |
| CCOC(=O)Cc1csc(NC(=O)Nc2ccccc2)n1 | 5.68% |  |
| Cc1cccc(NC(=O)Cn2cc(S(=O)(=O)Cc3ccccc3Cl)c3ccccc32)c1 | -4.12% |  |
| CN(CC(=O)Nc1ccc(Cl)cc1)CC(=O)Nc1cccc2ccccc12 | -8.71% |  |
| CC(C)(C)OC(=O)NCCCCCNC(=O)c1[nH]cnc1C(=O)Nc1nccs1 | -19.6% |  |
| COc1cccc(CNC(=O)c2ccc3c(c2)N(Cc2ccc(C(F)(F)F)cc2)C(=O)c2ccccc2S3)c1OC | -2.78% |  |
| COc1ccc(S(=O)(=O)N2CCCCC2)cc1NC(=O)C1CC(=O)N(c2ccc3c(c2)OCCO3)C1 (centres undefined) |  | 23.1 µM (active) |
| O=C(Nc1ccc(N2CCOCC2)cc1)c1cccc(S(=O)(=O)N2CCOCC2)c1 | -4.75% |  |
| Cc1cccc(NC(=O)c2ccc(COc3ccccc3[N+](=O)[O-])o2)n1 | -18.1% |  |
| C=CCOC(=O)c1ccccc1C(=O)OCC=C | 0.689% |  |
| CCOC(=O)c1c(C)n(S(=O)(=O)c2ccc(C)cc2C)c2ccc(NS(=O)(=O)c3ccc(C)cc3C)cc12 | -14.8% |  |
| Cc1ccc2[nH]c(C)c(CCNC(=O)NC3CCCCC3)c2c1 |  | 20.6 µM (active) |
| OCCCNc1nccc(-c2cc(Nc3cccc(Cl)c3)ncn2)n1 |  | 2.06 µM (active) |
| Cc1ccc(O)c(NC(=O)c2cc(-c3ccc(F)cc3)no2)c1 |  | inactive |
| COC(=O)c1ccc(NCc2cc(O)ccc2O)cc1 | 10.5% |  |
| CCN(Cc1ccccc1)C(=O)c1cn(-c2cccc(OC)c2)c(=O)c2ccccc12 | 22% |  |
| CCN(CC)S(=O)(=O)c1ccc(N2CCCC2)c(NC(=O)c2ccc([N+](=O)[O-])o2)c1 | -12.4% |  |
| Cc1ccc(S(=O)(=O)c2cn(Cc3ccccc3)c3cc(N4CCCC4)c(F)cc3c2=O)c(C)c1 | -14.6% |  |
| CC(C)n1ncc2c(C(=O)NCc3ccccc3CN(C)C)cc(C3CC3)nc21 | -4.86% |  |

| Structure (SMILES) | activity change, negative = inhibition | Potency |
| --- | --- | --- |
| O=C(Nc1ccccc1C(=O)Nc1ccncc1)c1ccc([N+](=O)[O-])cc1 | 6.83% |  |
| O=C(CN1C(=O)c2ccccc2S1(=O)=O)NC1CCCCC1 | 3.92% |  |
| O=C(CCCCCCCC(=O)N1CCCCC1)N1CCCCC1 | -7.85% |  |
| N#Cc1cc([N+](=O)[O-])ccc1Oc1cccc(/C=N/NC(=O)c2ccc(Cl)cc2)c1 |  | 5.8 µM (active) |
| COC(=O)c1ccc(C2CC(=O)Nc3cc(OC)c(OC)cc32)cc1 (centres undefined) | -22.5% |  |
| Cn1c(=O)[nH]c(=O)c2c1nc(NCCc1ccccc1)n2Cc1ccc(F)cc1 | -17.7% |  |
| CCCn1c(C)cc(-c2csc(NC(=O)CCc3nc4ccccc4c(=O)[nH]3)n2)c1C | -5.04% |  |
| CN(C)c1ccc(/C=N\S(=O)(=O)c2ccccc2)cc1 | 0.274% |  |
| Cc1ccc(Cl)cc1NC(=O)c1ccccn1 | 25.8% |  |
| Cc1ccc(-c2nc3ccccn3c2Nc2c(C)cccc2C)o1 | 3.18% [at 9.27 µM] |  |
| CC(C)(C)c1ccc(Oc2ccc(N)cc2)cc1 |  | 4.11 µM (active) |
| Cc1cc2c(cc1C)NC1(C[C@H]3CCC(=O)N4CC[C@@H](C1)[C@@H]34)C(=NC(C)(C)CC(C)(C)C)N2 (some centres undefined) | -23.5% |  |
| CC(C)(C)OC(=O)N(Cc1ccccc1)Cc1ccc(OCc2cccc(NC(=O)c3ccccc3)c2)cc1 | -19.1% |  |
| CCOc1ccc(NC(=S)N2CCC(NC(=O)c3ccccc3)CC2)cc1 | 2.87% |  |
| CCOC(=O)c1ccc(NC(=O)c2nc[nH]c2C(=O)N[C@@H](CCCCNC(=O)OC(C)(C)C)C(=O)OC(C)(C)C)cc1 |  | 23.1 µM (active) |
| Cc1ccc(-c2nc3ccccn3c2Nc2ccc(F)cc2)o1 | 11.6% |  |
| COc1ccc(C(=O)CSc2nnnn2C)c(OC)c1 | -8.69% |  |
| COc1ccc(CC(=O)N/N=C(\C)c2ccccn2)cc1 |  | 14.6 µM (active) |
| Cc1nc2ccc(S(=O)(=O)N(CC(=O)Nc3ccc(F)cc3)Cc3ccccc3)cc2s1 | 11% |  |
| CCn1c2ccccc2c2nnc(N3CCN(c4cc(C)ccc4C)CC3)nc21 |  | 20.6 µM (active) |
| C/C=C/c1ccc(OCC(=O)NNC(=O)CN(C)S(=O)(=O)c2ccc(C)cc2)c(OC)c1 | 2.15% |  |
| CCOC(=O)c1ccc(N2C(=O)c3n[nH]c(-c4ccco4)c3C2c2ccc(O)cc2)cc1 (centres undefined) | -16.7% |  |
| C=CCC[C@@H](Cc1ccc(F)cc1)C(=O)OC[C@@H](C)NC(=O)[C@H](CC=C)CC(=O)N(CCO)Cc1ccccc1 | -20.4% |  |
| Cc1ccc2nc(/C(C#N)=C\c3ccc(OC(=O)c4cccs4)cc3)[nH]c2c1 |  | 4.61 µM (active) |

| Structure (SMILES) | activity change, negative = inhibition | Potency |
| --- | --- | --- |
| COc1ccc2cc(C3=CC(=O)C[C@H](c4ccc5c(c4)OCO5)C3)ccc2c1 | -11.8% |  |
| NC(=O)C1(Nc2ccc([N+](=O)[O-])cc2)CCCC1 | -7.2% |  |
| c1ccc(-c2nc(NCc3ccco3)c3ccccc3n2)cc1 | 2.29% |  |
| CCCCNc1nc2c(c(=O)[nH]c(=O)n2C)n1CCOc1ccccc1 | -19.7% |  |
| CC(C)(C)C(=O)Nc1cccc(-c2ccc[nH]2)n1 | 12.1% |  |
| CC(Nc1ncnc2ccc(-c3ccc4c(c3)OCO4)cc12)c1ccco1 (centres undefined) | -6.5% |  |
| COc1ccc(C(CNC(=O)c2cccc(NS(=O)(=O)c3ccc(C)c(F)c3)c2)N2CCCC2)cc1 (centres undefined) | -7.76% |  |
| CSc1nc(-c2ccccc2)nc(C(Cl)Cl)n1 |  | 23.1 µM (active) |
| COc1cc(C(=O)NCC(c2ccco2)N2CCCC2)ccc1OCc1ccccc1 (centres undefined) | 7.02% |  |
| Cc1ccc(NC(=O)CCCNC(=O)c2ccc(Cl)cc2)cc1S(=O)(=O)N1CCCCC1 |  | 16.4 µM (active) |
| COc1ccc(C(=O)COC(=O)CN2C(=O)C3CC=CCC3C2=O)c(OC)c1 (centres undefined) | 1.38% |  |
| COc1ccc(-c2cc(-c3nc(-c4cc(OC)c(OC)c(OC)c4)no3)[nH]n2)c(OC)c1 | -8.11% |  |
| NCCCNC(=S)NCCCN(Cc1ccc(Cl)cc1)c1ccc(Br)cn1 | 22.6% |  |
| CC(=O)Nc1cccc(-c2nc3ccccc3s2)c1C |  | 7.31 µM (active) |
| COc1ccccc1NC(=O)c1oc2ccccc2c1NC(=O)C(C)C | -28.5% |  |
| O=C1OC(OC(=O)c2ccccc2Br)C(N2CCOCC2)=C1Cl (centres undefined) | -22.5% |  |
| Cc1ccccc1N1CC(C(=O)Nc2ccc(S(=O)(=O)N3CCCC3)cc2)CC1=O (centres undefined) | -16.1% |  |
| O=C(NC(c1ccco1)c1cc(Cl)c2cccnc2c1O)c1ccccc1 (centres undefined) | -22% |  |
| Cc1ccc(NC(=O)CCC(=O)N2CCC(c3ccccc3)=N2)cc1S(=O)(=O)N1CCCCC1 | -25.3% |  |
| COc1ccc(-c2nc(CN3CCC(C(=O)NCCN(CC(C)C)CC(C)C)CC3)c(C)o2)cc1OC | 1.5% |  |
| CC(NS(=O)(=O)c1ccc(Cl)cc1)C(=O)Nc1ccc2c(c1)OCCO2 (centres undefined) | 0.41% |  |
| O=C(Nc1cccc(Cl)c1N1CCOCC1)c1ccc2c(c1)OCCO2 |  | 23.1 µM (active) |
